Measurements: PubChem BioAssay (EPA / NIEHS)
Results filed as inconclusive are left out. Activity calls are given as the source filed them. How the source made its calls: active means hit-call score of the fitted dose curve at least 0.9, where 1 is the maximum; inconclusive means response in the unintended direction; inactive means score below 0.9.

System: not listed separately
Test: NVS_IC_rCaBTZCHL: NovaScreen (NVS) Ion Channel Assay for Calcium Channel, Type L, Benzothiazepine Site (CaBTZCHL) (AID 2283337)
Outline: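 Benzothiazepine-site binding was assessed in a tissue-derived, cell-free rat cortical membrane system. After 1.5 h exposure, radioactivity retained on filters was quantified by scintillation; positive and negative controls accompanied every plate.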

Structure (SMILES)	AC50	outcome
NC(=NCCCCCCN=C(N)/N=C(\N)Nc1ccc(Cl)cc1)/N=C(\N)Nc1ccc(Cl)cc1	8.58 µM (active)	–
CN(C)CCOC(c1ccccc1)c1ccccc1	5.8 µM (active)	–
O=C(CCCN1CCC(O)(c2ccc(Cl)cc2)CC1)c1ccc(F)cc1	2.55 µM (active)	–
C=CC(C)(CCC=C(C)C)OC(C)=O (stereo not drawn)	–	inactive
CCCCc1oc2ccccc2c1C(=O)c1cc(I)c(OCCN(CC)CC)c(I)c1	1.81 µM (active)	–
N=C(N)c1ccc(OCCCCCOc2ccc(C(=N)N)cc2)cc1	2.33 µM (active)	–
CCCCCCCCCCCCCCCCCC[N+](C)(C)Cc1ccccc1	–	inactive

Target: rat Glutamate, MK-801 Agonist Site (GluNMDA_MK801), Grin1 (gene 24408) (UniProt P35439)
Test: NVS_LGIC_rGluNMDA_MK801_Agonist: NovaScreen (NVS) Ligand-Gated Ion Channel Assay for rat Glutamate, MK-801 Agonist Site (GluNMDA_MK801) (AID 2283340)
Outline: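 Rat forebrain membrane preparation; MK-801-site radioligand binding read by filtration and scintillation after 1.5 h. Single-point 25 uM duplicate screen, followed by singleton concentration series to 50 uM max; DMSO baseline.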

Structure (SMILES)	outcome	AC50
CN(C)CCOC(c1ccccc1)c1ccccc1	inactive	–
O=C(CCCN1CCC(O)(c2ccc(Cl)cc2)CC1)c1ccc(F)cc1	inactive	–
N=C(N)c1ccc(OCCCCCOc2ccc(C(=N)N)cc2)cc1	–	35.8 µM (active)

System: guinea pig Histamine Receptor (H2), gene 100729734
Test: NVS_GPCR_gH2: NovaScreen (NVS) G Protein-Coupled Receptor Assay for guinea pig Histamine Receptor (H2) (AID 2283342)
Outline: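 Guinea pig striatal membrane preparation with specific radioligand; bound counts measured by filtration and scintillation 1 h post-dosing, DMSO as baseline. Chemicals passing a 25 uM duplicate screen were titrated to a 50 uM maximum.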

Structure (SMILES)	AC50
CN(C)CCOC(c1ccccc1)c1ccccc1	4.71 µM (active)
O=C(CCCN1CCC(O)(c2ccc(Cl)cc2)CC1)c1ccc(F)cc1	1.65 µM (active)
CCCCc1oc2ccccc2c1C(=O)c1cc(I)c(OCCN(CC)CC)c(I)c1	9.85 µM (active)
N=C(N)c1ccc(OCCCCCOc2ccc(C(=N)N)cc2)cc1	6.98 µM (active)

Target: bovine Estrogen Receptor (ER), ESR1 (gene 407238) (UniProt P49884)
Sequence (P49884 whole entry, looked up): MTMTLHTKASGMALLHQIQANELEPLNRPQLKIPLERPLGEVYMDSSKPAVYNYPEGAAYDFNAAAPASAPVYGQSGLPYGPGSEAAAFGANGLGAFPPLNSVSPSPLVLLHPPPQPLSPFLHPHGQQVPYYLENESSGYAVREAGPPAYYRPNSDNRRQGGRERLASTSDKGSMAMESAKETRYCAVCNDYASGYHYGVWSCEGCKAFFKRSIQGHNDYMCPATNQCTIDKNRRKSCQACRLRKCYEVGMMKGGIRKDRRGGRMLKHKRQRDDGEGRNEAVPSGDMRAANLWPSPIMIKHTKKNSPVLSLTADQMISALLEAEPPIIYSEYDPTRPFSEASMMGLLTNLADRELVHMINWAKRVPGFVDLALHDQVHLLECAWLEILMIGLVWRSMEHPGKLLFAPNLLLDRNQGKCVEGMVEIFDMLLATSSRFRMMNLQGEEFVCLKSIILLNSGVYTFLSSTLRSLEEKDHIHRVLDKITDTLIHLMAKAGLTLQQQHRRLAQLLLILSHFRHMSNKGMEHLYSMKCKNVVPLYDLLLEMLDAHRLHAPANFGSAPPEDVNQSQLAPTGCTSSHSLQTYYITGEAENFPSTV
Test: NVS_NR_bER: NovaScreen (NVS) Nuclear Receptor Binding Assay for bovine Estrogen Receptor (ER) (AID 2283345);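 further: actives lower the bound radioligand count which means they displace the ER ligand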
Outline: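 Bovine uterine membranes; tritiated or iodinated radioligand; competitive displacement; 18 h; scintillation read; DMSO negative control; 25 uM duplicates, then concentration series for actives.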

Structure (SMILES)	outcome	AC50
NC(=NCCCCCCN=C(N)/N=C(\N)Nc1ccc(Cl)cc1)/N=C(\N)Nc1ccc(Cl)cc1	inactive	–
Oc1c(Cl)cc(Cl)cc1Sc1cc(Cl)cc(Cl)c1O	inactive	–
Nc1cc(Cl)c(-c2cc(Cl)c(N)cc2Cl)cc1Cl	inactive	–
CCOC(=O)c1nc(C(Cl)(Cl)Cl)n(-c2ccc(Cl)cc2Cl)n1	inactive	–
C[C@]12CC[C@@H]3c4ccc(O)cc4CC[C@H]3[C@@H]1CC[C@@H]2OC(=O)CCC1CCCC1	–	0.0684 µM (active)
c1ccc(CNc2ncnc3c2ncn3C2CCCCO2)cc1 (stereo not drawn)	inactive	–
O=C(c1cc(O)c(O)c(O)c1)c1ccc(O)c(O)c1O	inactive	–
C=CC(=O)OCC(CO)(COCC(COC(=O)C=C)(COC(=O)C=C)COC(=O)C=C)COC(=O)C=C	inactive	–
C=CC(C)(CCC=C(C)C)OC(C)=O (stereo not drawn)	–	17.1 µM (active)
CCCCCCOC(=O)c1ccc(O)cc1	–	13 µM (active)
C=C(c1ccc(C(=O)O)cc1)c1cc2c(cc1C)C(C)(C)CCC2(C)C	inactive	–
COC1=CC(=O)C[C@@H](C)[C@]12Oc1c(Cl)c(OC)cc(OC)c1C2=O	inactive	–
COc1ccccc1NC(=O)c1cc2ccccc2cc1O	inactive	–
CCCCCCCCCCCC[N+](C)(C)CCCCCCCCCCCC	inactive	–
O=C(Nc1cccc([N+](=O)[O-])c1)c1cc2ccccc2cc1O	inactive	–
O=C1Cc2ccccc2N1c1c(Cl)cccc1Cl	inactive	–
N=C(N)c1ccc(OCCCCCOc2ccc(C(=N)N)cc2)cc1	inactive	–
Oc1ccc(Cc2ccccc2O)cc1	inactive	–
CC1=CC(=O)c2ccccc2C1=O	inactive	–
